Test results: PubChem BioAssay AID1159580 (chemical genetic matrix, 2015)
Several values for one entry are separate records, joined by “and”; a condition that tells them apart may be missing. Identical values can stand only once. About 2,000 (36%) of roughly 5,500 compounds were called active. Roughly 18% stayed inconclusive and do not appear here. Some of the results follow. Unmarked numbers belong to inactive results. Cut-off read from the data, not from the text of the source: active = normalized growth mostly below about 0.91 (no sharp cut-off); inconclusive = no clear call, values can overlap the other calls; inactive = mostly above about 0.92.

Assay: chemical genetic growth profiling, strain panel (AID 1159580);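 note: tested at 20 µM; growth read once vehicle control cultures reached saturation at 30 °C; 1 = growth at the plate median or of vehicle wells; lower values mean less growth of the strain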
Conditions: S. cerevisiae deletion strains, growth OD

Question: For `CCN(CC)C(C)CN1c2ccccc2Sc2ccccc21` (configuration not stated), which normalized growth (locus YAL013W, strain DEP1, active compounds read low) is on record?
Answer: 0.983

Question: What about the normalized growth (locus YAL021C, strain ccr4, active compounds read low) of the same compound?
Answer: 0.399 (active)

Question: And the normalized growth (locus YAL026C, strain drs2, active compounds read low)?
Answer: 0.77 (active)

Question: What about the normalized growth (locus YAL030W, strain snc1, active compounds read low) of the same compound?
Answer: 0.965

Question: What about the normalized growth (locus YBL061C, strain skt5, active compounds read low) of the same compound?
Answer: 0.909 (active)

Question: What about the normalized growth (locus YBR009C, strain hhf1, active compounds read low) of the same compound?
Answer: 0.925

Question: What about the normalized growth (locus YBR021W, strain FUR4, active compounds read low) of the same compound?
Answer: 0.852

Question: What about the normalized growth (locus YBR023C, strain chs3, active compounds read low) of the same compound?
Answer: 0.889 (active)

Question: And the normalized growth (locus YBR171W, strain sec66, active compounds read low)?
Answer: 0.998

Question: What about the normalized growth (locus YBR229C, strain ROT2, active compounds read low) of the same compound?
Answer: 0.982

Question: What about the normalized growth (locus YBR231C, strain swc5, active compounds read low) of the same compound?
Answer: 0.937

Question: And the normalized growth (locus YBR279W, strain paf1, active compounds read low)?
Answer: 0.896 (active)

Question: And the normalized growth (locus YCL011C, strain gbp2, active compounds read low)?
Answer: 0.953

Question: What about the normalized growth (locus YCL016C, strain dcc1, active compounds read low) of the same compound?
Answer: 0.923

Question: What about the normalized growth (locus YCL029C, strain bik1, active compounds read low) of the same compound?
Answer: 0.933

Question: What about the normalized growth (locus YCL061C, strain MRC1, active compounds read low) of the same compound?
Answer: 0.932

Question: And the normalized growth (locus YCL069W, strain vba3, active compounds read low)?
Answer: 0.947

Question: And the normalized growth (locus YCR088W, strain abp1, active compounds read low)?
Answer: 0.986

Question: What about the normalized growth (locus YDL005C, strain med2, active compounds read low) of the same compound?
Answer: 1

Question: What about the normalized growth (locus YDL035C, strain GPR1, active compounds read low) of the same compound?
Answer: 0.917

Question: And the normalized growth (locus YDL040C, strain nat1, active compounds read low)?
Answer: 1

Question: What about the normalized growth (locus YDL074C, strain BRE1, active compounds read low) of the same compound?
Answer: 0.864

Question: And the normalized growth (locus YDL101C, strain DUN1, active compounds read low)?
Answer: 0.978

Question: And the normalized growth (locus YDL134C, strain PPH21, active compounds read low)?
Answer: 0.966

Question: And the normalized growth (locus YDL185W, strain tfp1, active compounds read low)?
Answer: 0.947

Question: And the normalized growth (locus YDL192W, strain arf1, active compounds read low)?
Answer: 0.97

Question: And the normalized growth (locus YDR001C, strain nth1, active compounds read low)?
Answer: 0.987

Question: And the normalized growth (locus YDR069C, strain doa4, active compounds read low)?
Answer: 0.973

Question: What about the normalized growth (locus YDR101C, strain arx1, active compounds read low) of the same compound?
Answer: 0.967

Question: And the normalized growth (locus YDR137W, strain rgp1, active compounds read low)?
Answer: 1.14

Question: And the normalized growth (locus YDR150W, strain NUM1, active compounds read low)?
Answer: 0.977

Question: What about the normalized growth (locus YDR159W, strain sac3, active compounds read low) of the same compound?
Answer: 0.775 (active)

Question: And the normalized growth (locus YDR162C, strain NBP2, active compounds read low)?
Answer: 0.987

Question: And the normalized growth (locus YDR195W, strain ref2)?
Answer: 1.23 [resistant] (active)

Question: And the normalized growth (locus YDR297W, strain sur2, active compounds read low)?
Answer: 0.939

Question: What about the normalized growth (locus YDR318W, strain mcm21, active compounds read low) of the same compound?
Answer: 0.926

Question: And the normalized growth (locus YDR334W, strain swr1, active compounds read low)?
Answer: 1.03

Question: And the normalized growth (locus YDR335W, strain msn5, active compounds read low)?
Answer: 0.959

Question: And the normalized growth (locus YDR388W, active compounds read low)?
Answer: 0.914 (active)

Question: What about the normalized growth (locus YDR392W, strain spt3, active compounds read low) of the same compound?
Answer: 0.911

Question: What about the normalized growth (locus YDR502C, strain sam2, active compounds read low) of the same compound?
Answer: 0.954

Question: And the normalized growth (locus YEL003W, strain gim4, active compounds read low)?
Answer: 0.984

Question: What about the normalized growth (locus YEL037C, strain rad23, active compounds read low) of the same compound?
Answer: 0.984

Question: What about the normalized growth (locus YEL061C, strain CIN8 (second series), active compounds read low) of the same compound?
Answer: 0.992

Question: And the normalized growth (locus YEL061C, strain CIN8, active compounds read low)?
Answer: 0.991

Question: What about the normalized growth (locus YER015W, strain faa2, active compounds read low) of the same compound?
Answer: 0.937

Question: What about the normalized growth (locus YER016W, strain bim1, active compounds read low) of the same compound?
Answer: 0.921 (active)

Question: What about the normalized growth (locus YER110C, active compounds read low) of the same compound?
Answer: 0.956

Question: What about the normalized growth (locus YER111C, strain swi4, active compounds read low) of the same compound?
Answer: 0.987

Question: What about the normalized growth (locus YER155C, strain BEM2 (second series), active compounds read low) of the same compound?
Answer: 0.751 (active)

Question: And the normalized growth (locus YER155C, strain BEM2, active compounds read low)?
Answer: 0.964

Question: What about the normalized growth (locus YER167W, strain BCK2, active compounds read low) of the same compound?
Answer: 0.909

Question: What about the normalized growth (locus YFR010W, strain ubp6, active compounds read low) of the same compound?
Answer: 0.914

Question: And the normalized growth (locus YGL078C, strain dbp3, active compounds read low)?
Answer: 0.98

Question: What about the normalized growth (locus YGL086W, strain mad1, active compounds read low) of the same compound?
Answer: 0.952

Question: What about the normalized growth (locus YGL167C, strain pmr1, active compounds read low) of the same compound?
Answer: 0.999

Question: And the normalized growth (locus YGL173C, strain kem1, active compounds read low)?
Answer: 0.898 (active)

Question: What about the normalized growth (locus YGL227W, strain vid30, active compounds read low) of the same compound?
Answer: 0.995

Question: And the normalized growth (locus YGL240W, strain doc1, active compounds read low)?
Answer: 0.799 (active)

Question: What about the normalized growth (locus YGL248W, strain PDE1, active compounds read low) of the same compound?
Answer: 0.957

Question: And the normalized growth (locus YGL253W, strain hxk2, active compounds read low)?
Answer: 0.907 (active)

Question: And the normalized growth (locus YGR078C, strain PAC10, active compounds read low)?
Answer: 0.905

Question: And the normalized growth (locus YGR135W, strain pre9, active compounds read low)?
Answer: 0.918

Question: What about the normalized growth (locus YGR229C, strain SMI1, active compounds read low) of the same compound?
Answer: 0.904

Question: And the normalized growth (locus YGR252W, strain gcn5, active compounds read low)?
Answer: 0.72 (active)

Question: What about the normalized growth (locus YHR013C, strain ard1, active compounds read low) of the same compound?
Answer: 0.972

Question: What about the normalized growth (locus YHR027C, strain rpn1, active compounds read low) of the same compound?
Answer: 0.796 (active)

Question: And the normalized growth (locus YHR030C, strain SLT2, active compounds read low)?
Answer: 0.976 and 1.03

Question: What about the normalized growth (locus YHR079C, strain IRE1 (second series), active compounds read low) of the same compound?
Answer: 0.935

Question: And the normalized growth (locus YHR079C, strain IRE1, active compounds read low)?
Answer: 1.06

Question: What about the normalized growth (locus YHR094C, strain hxt1, active compounds read low) of the same compound?
Answer: 0.95

Question: And the normalized growth (locus YHR129C, strain ARP1, active compounds read low)?
Answer: 0.986

Question: And the normalized growth (locus YHR142W, strain chs7, active compounds read low)?
Answer: 0.863 (active)

Question: And the normalized growth (locus YHR200W, strain rpn10, active compounds read low)?
Answer: 0.95

Question: And the normalized growth (locus YIL066C, strain RNR3, active compounds read low)?
Answer: 0.97

Question: And the normalized growth (locus YIL073C, strain SPO22, active compounds read low)?
Answer: 0.767

Question: What about the normalized growth (locus YIL125W, strain kgd1, active compounds read low) of the same compound?
Answer: 0.98

Question: And the normalized growth (locus YIR030C, strain dcg1, active compounds read low)?
Answer: 0.953

Question: What about the normalized growth (locus YJL092W, strain hpr5, active compounds read low) of the same compound?
Answer: 0.954

Question: What about the normalized growth (locus YJL095W, strain BCK1 (second series), active compounds read low) of the same compound?
Answer: 0.946

Question: What about the normalized growth (locus YJL095W, strain BCK1, active compounds read low) of the same compound?
Answer: 0.861 and 1.02

Question: What about the normalized growth (locus YJL115W, strain asf1, active compounds read low) of the same compound?
Answer: 0.992

Question: What about the normalized growth (locus YJL129C, strain trk1, active compounds read low) of the same compound?
Answer: 1.04

Question: And the normalized growth (locus YJL134W, strain LCB3, active compounds read low)?
Answer: 0.986

Question: And the normalized growth (locus YJL154C, strain vps35, active compounds read low)?
Answer: 0.975

Question: And the normalized growth (locus YJL164C, strain tpk1, active compounds read low)?
Answer: 0.928

Question: And the normalized growth (locus YJL166W, strain qcr8, active compounds read low)?
Answer: 0.898 (active)

Question: What about the normalized growth (locus YJL168C, strain set2, active compounds read low) of the same compound?
Answer: 0.961

Question: What about the normalized growth (locus YJL187C, strain SWE1 (second series), active compounds read low) of the same compound?
Answer: 0.957

Question: What about the normalized growth (locus YJL187C, strain SWE1, active compounds read low) of the same compound?
Answer: 0.911 (active)

Question: And the normalized growth (locus YJR043C, strain POL32, active compounds read low)?
Answer: 0.903

Question: And the normalized growth (locus YJR066W, strain TOR1, active compounds read low)?
Answer: 0.872
